Assay [1] deals with Glucocorticoid receptor (Homo sapiens) (UniProt P04150). The assay can be described thus: GR-GFP Redistribution (AID 450;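 active means compounds whose dose series gives a full or clear partial fitted curve of increased nuclear translocation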; further: potency means the concentration at half of the fitted maximal effect). The settings on record: U2OS GR-GFP nuclear translocation, laser cytometry, 2 h.
Assay [2] has the same target. The assay can be described thus: GR-EFC Redistribution (AID 451; calls by dose curve; further: potency means the concentration at half of the fitted maximal effect). To be noted: CHO-K1 GR-EFC translocation, beta-gal luminescence, 2 h. A digest of the protocol: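 CHO-K1 cells stably expressing nuclear-localized β-gal enzyme acceptor and GR fused C-terminally to the enzyme donor fragment; ligand-driven nuclear translocation restores β-gal by complementation. Compounds titrated up to 46 uM final, 2 h at 37 °C; luminescence read.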

Assay [3] has as its target Mitogen-activated protein kinase 10 (Mus musculus) (UniProt Q61831). Nature of the assay: JNK3 AlphaScreen Assay (AID 530; active means well fitted curve in either direction with a large enough effect, not every such curve was filed as active;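 further: kinase came from lysate of stimulated human HepG2 cells; signal reports phosphorylation of biotinylated GST-cJun 1-79 at Ser73 with 10 µM ATP; on the % scale 0 is the no-effect control and ±100 the full control effect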). A digest of the protocol: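 Inhibitors reduce antibody binding to phosphorylated biotin-cJun, lowering AlphaScreen luminescence. Lysates from HepG2 cells pre-activated by IL-1beta plus TNF-alpha supplied JNK3; compounds were titrated.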
For orientation: In Alpha technology, singlet oxygen from a donor bead excites a nearby acceptor bead.

Assay [4] in a line: Cell Viability - NIH 3T3 (AID 541).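 Further: plate controls were DMSO alone for no effect and tamoxifen positive control for full effect; nearly all actives have a fitted effect of over 25% in size.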 A digest of the protocol: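 Mouse NIH 3T3 fibroblasts, 1000 cells/well, rested 5 hr at 37 °C, then exposed to compound for 40 hr at 37 °C in complete medium. Viability read as intracellular ATP by CellTiter-Glo luminescence; AC50 from Hill-equation fits of concentration-response data.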
Assay [5] can be described thus: Cell Viability - HUV-EC-C (AID 542). Further: on the % scale 0 is the no-effect control and ±100 the full control effect; nearly all actives have a fitted effect of over 35% in size. A digest of the protocol: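 HUV-EC-C human vascular endothelial cells, 1000/well, exposed to compound for 40 hr at 37 °C in complete medium. Intracellular ATP was read by CellTiter-Glo luminescence. AC50 came from Hill-equation fits of concentration-response data.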
Assay [6] is described as follows: Cell Viability - H-4-II-E (AID 543). Further: on the % scale 0 is the no-effect control and ±100 the full control effect; nearly all actives have a fitted effect of over 35% in size. A digest of the protocol:
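Rat hepatoma H-4-II-E cells, 1500 per well, treated 40 h at 37 °C in complete medium. Cellular ATP read by CellTiter-Glo luminescence; AC50 from Hill fits of concentration-response.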

Assay [7] in a line: Cell Viability - SH-SY5Y (AID 544). Further: nearly all actives have a fitted effect of over 55% in size. To be noted: SH-SY5Y neuroblastoma cell viability; at 92.2 µM (top of the series). A digest of the protocol: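 SH-SY5Y human neuroblastoma cells (1500/well) incubated 5 h, then compound-treated 40 h at 37 °C in complete medium. Viability read as intracellular ATP by CellTiter-Glo luminescence after 20 min; AC50 from Hill-equation fits of qHTS concentration-response.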

Assay [8] in a line: Cell Viability - Renal Proximal Tubule (AID 545). Further: nearly all actives have a fitted effect of over 40% in size. A digest of the protocol: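 Rat kidney proximal tubule cells, freshly isolated; 1000 cells/well, 5 hr settle, compound 40 hr 37 °C. CellTiter-Glo 20 min RT, luminescence read. AC50 by standard Hill fit.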
The nature of assay [9]: Cell Viability - Mesenchymal (AID 546).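 Further: cells exposed to compound for 40 hours before reading.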 The settings on record: mesenchymal cells viability, qHTS; at 91.7 µM (top of the series). A digest of the protocol:
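Normal human renal glomerulus-derived kidney mesenchymal cells, 1000 per well in complete medium, were treated with compounds for 40 hr at 37 °C. Viability was read as intracellular ATP by CellTiter-Glo luminescence; AC50 values came from Hill-equation fits of qHTS concentration-response data.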
(In general: In qHTS, concentration-response curves come from the screen itself.)

Assay [10] has as its target 3',5'-cyclic-AMP phosphodiesterase 4B (Homo sapiens) (UniProt Q07343). The assay can be described thus: qHTS Assay for Inhibitors of PDE-IV (AID 607; active means well fitted activation curve with a large enough effect in the main read-out, with a control signal flat, not every such curve was filed as active; further: % of control where 0% means no effect). A digest of the protocol: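 Live HEK293 cells with a modified cyclic nucleotide-gated (CNG) channel report intracellular cAMP via membrane-potential dye fluorescence (ex 535/em 590 nm). Endogenous PDE-IV was targeted. Compounds were tested at up to 22.9 uM final; RO 20-1724 100 uM served as control.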

Assay [11] in a line: Cellular Toxicity (caspase-3) HepG2 (AID 654).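 Further: cells exposed to compound for 16 hours before reading; 0% = DMSO alone and 100% = caspase signal from 100 µM tamoxifen.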 A digest of the protocol: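 HepG2 cells (1500/well) were treated 16 h at 37 °C in complete medium, then caspase 3/7 activity was read by Caspase-Glo luminescence. Data were normalized to DMSO and 100 uM tamoxifen; AC50 came from Hill-equation fits of qHTS concentration-response.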
Assay [12] in a line: Cellular Toxicity (caspase-3) Jurkat (AID 655).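 Further: cells exposed to compound for 16 h at 37 °C before reading.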 To be noted: Jurkat caspase-3 activation, luminescence; caspase-3 activation: at 92.2 µM (top of the series), DMSO = 0%, tamoxifen = 100%. A digest of the protocol:
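Luminescent caspase-3/7 readout (aminoluciferin substrate cleavage) in human T-cell leukemia Jurkat cells after 16 hr compound exposure. Concentration-response normalized to DMSO and 100 uM tamoxifen; AC50 by standard Hill equation.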

The nature of assay [13]: Cellular Toxicity (caspase-3) HUV-EC-C (AID 656). A digest of the protocol: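 Luminescent caspase-3/7 activation (aminoluciferin substrate cleavage) in HUV-EC-C cells after 16 hr compound exposure, 37°C. Signal normalized to DMSO basal and 100 uM tamoxifen as 100%; AC50 from concentration-response fitted with the Hill equation.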
Assay [14] is described as follows: Cellular Toxicity (caspase-3) SHSY5Y (AID 657). A digest of the protocol:
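Luminescent caspase-3/7 readout (aminoluciferin release) in SH-SY5Y cells after 16 h compound exposure in complete medium. Activity scaled between DMSO basal and 10 uM staurosporine as 100%; concentration-response fitted to Hill equation for AC50.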

Assay [15] is described as follows: Cellular Toxicity (caspase-3) BJ (AID 658).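 Further: 0% = DMSO basal and 100% = 10 µM staurosporine.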 A digest of the protocol:
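Luminescent aminoluciferin-substrate cleavage reports caspase 3/7 activity in normal human BJ fibroblasts after 16 hr compound exposure at 37 °C. Normalized to DMSO (basal) and 10 uM staurosporine (100%); AC50 from Hill fit of concentration-response.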

Assay [16] in a line: Cellular Toxicity (caspase-3) MRC-5 (AID 659).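 Further: 0% = DMSO basal and 100% = 10 µM staurosporine.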 A digest of the protocol:
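Luminescence from caspase-cleaved aminoluciferin substrate (Caspase-Glo 3/7, 1 hr RT) reports caspase 3/7 activity in MRC-5 lung fibroblasts after 16 hr compound exposure. Normalized to DMSO basal and 10 uM staurosporine as 100%; AC50 from Hill fits.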

Assay [17] is described as follows: Cellular Toxicity (caspase-3) Mesangial (AID 660).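 Further: cells exposed to compound for 16 h before the caspase read.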 A digest of the protocol: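 Human renal glomerular mesangial cells, 1000/well, 5 h at 37 C before 16 h compound treatment. Caspase-Glo 3/7 luminescence after 20 min; normalized to DMSO and 100 uM tamoxifen, AC50 from Hill fit.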
A short description of assay [18]: Cellular Toxicity (caspase-3) SK-N-SH (AID 661).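 Further: 0% = DMSO basal and 100% = 10 µM staurosporine.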 A digest of the protocol:
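Human SK-N-SH neuroblastoma cells, 1500/well, were exposed to compounds for 16 hours at 37 °C. Caspase-Glo 3/7 luminescence was normalized to DMSO (basal) and 10 uM staurosporine (100%), and AC50 came from a Hill fit.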

Assay [19] is described as follows: Cellular Toxicity (caspase-3) H-4-II-E (AID 663).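 Further: cells exposed to compound for 16 hr before readout.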 A digest of the protocol: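 Luminescence from caspase-cleaved aminoluciferin substrate, read 20 min after reagent addition, reports caspase 3/7 activation in rat H-4-II-E cells after 16 hr compound exposure. Normalized to DMSO (basal) and 100 uM tamoxifen (100%); AC50 from Hill fits.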
Assay [20] is described as follows: Cellular Toxicity (caspase-3) Hek293 (AID 664).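 Further: cells exposed to compound for 16 h at 37 °C before readout.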 A digest of the protocol:
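HEK293 cells in complete medium treated 16 h at 37 °C, then Caspase-Glo 3/7 luminescence read after 20 min at room temperature. Normalized to DMSO and 100 uM tamoxifen; AC50 from Hill fit of concentration-response.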

Where “and” joins values, the source holds several entries; their conditions need not be identical. Equal values may be shown once. Values without a mark were called inactive. Results filed as inconclusive are left out. Calls of active or inactive are those of the source. Unless noted, the call rests on the fitted dose curve; in most records, active means well fitted curve in the direction sought with a large enough effect; inconclusive means small, poorly fitted or top-dose-only effect, or another doubt; inactive means no such curve, though single readings can be large; an effect the other way counts as inactive or inconclusive.

Sequence of 3',5'-cyclic-AMP phosphodiesterase 4B (Homo sapiens) (Q07343 whole entry, looked up): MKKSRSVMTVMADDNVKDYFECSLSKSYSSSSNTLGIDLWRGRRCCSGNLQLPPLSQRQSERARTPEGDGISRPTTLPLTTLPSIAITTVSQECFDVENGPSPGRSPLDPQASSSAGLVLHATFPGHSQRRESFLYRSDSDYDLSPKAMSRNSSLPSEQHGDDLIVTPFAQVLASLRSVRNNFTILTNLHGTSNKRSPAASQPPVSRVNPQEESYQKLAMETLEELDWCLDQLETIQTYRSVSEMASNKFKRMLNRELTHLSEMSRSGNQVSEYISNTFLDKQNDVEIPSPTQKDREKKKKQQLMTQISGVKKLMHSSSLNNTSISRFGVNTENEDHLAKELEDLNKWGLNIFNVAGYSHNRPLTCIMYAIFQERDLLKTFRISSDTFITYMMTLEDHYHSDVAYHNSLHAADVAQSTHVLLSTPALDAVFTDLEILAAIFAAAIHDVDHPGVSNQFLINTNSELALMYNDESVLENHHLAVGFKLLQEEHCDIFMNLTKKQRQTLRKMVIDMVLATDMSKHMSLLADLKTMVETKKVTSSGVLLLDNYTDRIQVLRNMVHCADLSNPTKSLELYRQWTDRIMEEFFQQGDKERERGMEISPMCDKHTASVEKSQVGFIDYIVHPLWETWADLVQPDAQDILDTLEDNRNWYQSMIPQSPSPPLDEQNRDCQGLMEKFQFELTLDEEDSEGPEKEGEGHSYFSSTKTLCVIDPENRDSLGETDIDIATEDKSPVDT
Sequence of Glucocorticoid receptor (Homo sapiens) (P04150 whole entry, looked up, the tested form may be a part): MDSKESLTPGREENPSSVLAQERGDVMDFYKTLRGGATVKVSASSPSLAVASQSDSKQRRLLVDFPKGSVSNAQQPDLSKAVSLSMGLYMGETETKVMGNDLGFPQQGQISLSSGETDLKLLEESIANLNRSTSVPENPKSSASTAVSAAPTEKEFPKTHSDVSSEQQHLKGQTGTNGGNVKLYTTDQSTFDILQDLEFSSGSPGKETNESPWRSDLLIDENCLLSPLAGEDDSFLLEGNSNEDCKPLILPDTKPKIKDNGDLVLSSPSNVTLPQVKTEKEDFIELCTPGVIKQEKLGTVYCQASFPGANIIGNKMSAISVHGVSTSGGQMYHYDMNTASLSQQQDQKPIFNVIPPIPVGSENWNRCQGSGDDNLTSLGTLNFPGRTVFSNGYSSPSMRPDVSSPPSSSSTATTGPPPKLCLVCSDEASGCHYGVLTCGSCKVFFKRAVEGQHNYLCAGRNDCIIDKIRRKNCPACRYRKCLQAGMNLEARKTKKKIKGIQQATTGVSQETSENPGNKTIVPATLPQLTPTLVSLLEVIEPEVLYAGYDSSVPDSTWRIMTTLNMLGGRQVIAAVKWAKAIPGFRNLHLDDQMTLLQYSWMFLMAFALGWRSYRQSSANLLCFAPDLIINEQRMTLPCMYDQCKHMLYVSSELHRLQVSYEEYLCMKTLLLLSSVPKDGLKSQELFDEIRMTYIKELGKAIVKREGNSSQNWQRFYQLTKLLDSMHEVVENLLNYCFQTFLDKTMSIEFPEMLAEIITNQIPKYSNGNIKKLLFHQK

Regarding `O=C(O)CCC(=O)C(=O)O`, the Potency in assay [1] is more than 46 µM; in assay [2], more than 9.22 µM. For the same compound, the outcome in [3], in assay [4], in [8], in assay [10], in [11] and in assay [13] was inactive. In addition, the compound was called inactive in assay [14], in assay [15], in assay [16], in assay [17], in assay [18] and in assay [19]. The compound was called inactive in assay [20]. The Potency entry in assay [5] and in assay [6] was “inactive” each time. The viability change, negative = cytotoxic in assay [7] is 4.65%. For the same compound, the activity change, negative = cytotoxicity in assay [9] was 6.49%. Further, in assay [12], the caspase-3 activation is 0.778%.

Regarding `CC[N+](C)(C)Cc1ccccc1Br`, the Potency was > 46 µM and > 20.6 µM in assay [1]; > 46 µM and > 20.6 µM in assay [2]. In addition, the compound was classed as inactive in assay [3] and in [10].

In the case of `Cc1ccccc1`, the compound was classed as inactive in assay [3], in assay [4], in assay [8], in [11], in assay [13] and in assay [14]. Also, the result in [15], in assay [16], in assay [17], in assay [18], in [19] and in [20] was inactive. Besides, the Potency entry in assay [5] and in [6] was “inactive” throughout. Moreover, the viability change, negative = cytotoxic in assay [7] was -8.19% and -6.58%. In assay [9], the activity change, negative = cytotoxicity was 6.68% and 3.68%. The caspase-3 activation in assay [12] was -1.43% and -0.873%.

`CC(C)N=c1cc2n(-c3ccc(Cl)cc3)c3ccccc3nc-2cc1Nc1ccc(Cl)cc1`: the Potency in assay [1] and in [2] was more than 20.6 µM each time. The call in [10] was inactive.

For the compound `COc1ccc(CCNC[C@H](O)c2ccc(O)cc2)cc1OC`, the Potency in assay [1] and in [2] was more than 46 µM in each case. Also, the call in assay [3] and in assay [10] was inactive.

For the compound `C[C@]12C=CC(=O)C=C1CC[C@@H]1[C@@H]2[C@@H](O)C[C@@]2(C)[C@H]1CC[C@]2(O)C(=O)COC(=O)CCC(=O)O`, the Potency in [1] is 0.0285 µM (active).

Turning to `CC1(C)S[C@@H]2[C@H](NC(=O)Cc3ccccc3)C(=O)N2[C@H]1C(=O)O`, the Potency in [1] and in assay [2] was more than 20.6 µM throughout. Moreover, the result in assay [3] and in [10] was inactive.

With `Nc1ccn([C@H]2CS[C@@H](CO)O2)c(=O)n1`, the call in assay [3], in assay [4], in assay [8], in assay [11], in assay [13] and in assay [14] was inactive. The compound was called inactive in assay [15], in [16], in assay [17], in assay [18], in assay [19] and in assay [20]. Moreover, the Potency result in assay [5] and in assay [6] was “inactive” throughout. For the same compound, in assay [7], the viability change, negative = cytotoxic was 1.14%. The activity change, negative = cytotoxicity in [9] is 7.61%. The caspase-3 activation in assay [12] is -0.771%.

As for `CCOc1ccc2c(c1)C(C)=CC(C)(C)N2`, the call in [3], in [4], in assay [8], in assay [10], in assay [11] and in assay [13] was inactive. Besides, the compound was called inactive in assay [14], in assay [15], in [16], in assay [17], in assay [18] and in [19]. Also, the call in assay [20] was inactive. Besides, the Potency result in assay [5] and in assay [6] was “inactive” throughout. Further, in assay [9], the activity change, negative = cytotoxicity is 9.89%. Also, in [12], the caspase-3 activation was 15.7%.

On to `COC(=O)CCC(=O)CN`, for which the Potency in assay [1] is more than 20.6 µM.
